Among the data in PubChem BioAssay (NCI) are growth values, retold here.

Some test systems named below: NCI-H23 lung; NCI-H226 lung; NCI-H322M lung; HOP-62 NSCLC; NCI-H460 lung; HOP-92 NSCLC; NCI-H522 lung; A549/ATCC NSCLC; 786-0 renal; COLO 205 colon; DU-145 prostate; K-562 leukemia; MALME-3M melanoma; MDA-MB-231 breast; RXF 393 renal; SF-268 CNS; SF-295 CNS; SF-539 CNS; UACC-257 melanoma; M14 melanoma.
Holding throughout (assay): NCI-60 one-dose screen, 48 h (100 = growth as untreated, 0 = no growth, -100 = all killed)
Holding throughout (settings): 10 µM unless noted

Compounds without any hit were thinned out: in the full panel of roughly 83,000, 20% have a hit.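 Results are percent growth after 48 hours of single-concentration exposure. 100 means growth as in untreated cells, lower positive values show inhibition; negative values down to -100 show cell death.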 Unmarked numbers belong to inactive results. Active and inactive are the calls of the source. The calls were made as follows: active = growth percent below 10; inactive = the rest.

Consider `O=C1[C@@H](OS(=O)(=O)CC(F)(F)F)[C@H](c2ccc(F)cn2)N1c1cc2c3ccccc3ccc2c2ccccc12`, for which the growth with NCI-H23 lung is 84.5%; with NCI-H226 lung, 92.3%; in the experiment on NCI-H322M lung it was 104%; with HOP-62 NSCLC, 88.6%; in the experiment with NCI-H460 lung, 104%; in the experiment on HOP-92 NSCLC, 71.4%. The growth is 35.7% with NCI-H522 lung; 82.5% in the experiment with A549/ATCC NSCLC; 71.7% in the experiment on 786-0 renal; 101% with COLO 205 colon; 84.5% in the experiment with DU-145 prostate; 44.5% in the experiment with K-562 leukemia. The growth in the experiment on MALME-3M melanoma was 95%; with MDA-MB-231 breast it was 71.2%; in the experiment on RXF 393 renal, 85.9%; in the experiment with SF-268 CNS, 78.9%; in the experiment on SF-295 CNS it was 83.3%; with SF-539 CNS it was 87.1%. Moreover, the results for the growth in the experiment with UACC-257 melanoma and in the experiment on M14 melanoma were 79% and 72.9%, respectively.
As to `C[C@H]1[C@H](C)CC[C@]2(C(=O)OCCOCCOCC[P+](c3ccccc3)(c3ccccc3)c3ccccc3)CC[C@]3(C)C(=CC[C@@H]4[C@@]5(C)CC[C@H](OC(=O)C(Cl)Cl)C(C)(C)[C@@H]5CC[C@]43C)[C@H]12`, the growth in the experiment with NCI-H23 lung was 5.49% (active); in the experiment with NCI-H226 lung, 15%; in the experiment on NCI-H322M lung, 27.8%; in the experiment with HOP-62 NSCLC it was 25.3%; in the experiment on NCI-H460 lung, 6.27% (active); in the experiment on HOP-92 NSCLC, -26.6% (active). The growth with NCI-H522 lung was -15.3% (active); in the experiment on A549/ATCC NSCLC, 11.2%; with 786-0 renal, -38.3% (active); in the experiment on COLO 205 colon, -7.06% (active); in the experiment with DU-145 prostate, 26%; in the experiment on K-562 leukemia, 0.14% (active). Also, the growth with MALME-3M melanoma is -78.5% (active); in the experiment on MDA-MB-231 breast it was -0.496% (active); in the experiment with RXF 393 renal, -29.5% (active); in the experiment with SF-268 CNS, 25.9%; in the experiment on SF-295 CNS, -34.8% (active); with SF-539 CNS it was 9.4% (active). Besides, the growth in the experiment on UACC-257 melanoma was -13.6% (active); with M14 melanoma, 8.99% (active).
Turning to `O=C(Nc1nc2ccc(C(F)(F)F)cc2s1)c1cc(Cl)ccc1O`, the growth in the experiment on NCI-H23 lung was -12% (active); in the experiment with NCI-H226 lung, 5.73% (active); with NCI-H322M lung it was 10.6%; in the experiment on HOP-62 NSCLC it was 4.72% (active); with NCI-H460 lung it was 4.41% (active); in the experiment with HOP-92 NSCLC, -12.3% (active). In addition, the growth in the experiment with NCI-H522 lung is -15.1% (active); in the experiment with A549/ATCC NSCLC, 11.3%; in the experiment on 786-0 renal, 9.95% (active); with COLO 205 colon, -57.3% (active); in the experiment with DU-145 prostate it was 25.9%; in the experiment on K-562 leukemia it was 5.73% (active). In addition, the growth in the experiment with MALME-3M melanoma was -16.6% (active); in the experiment on MDA-MB-231 breast it was -10.5% (active); in the experiment with RXF 393 renal, -2.8% (active); in the experiment with SF-268 CNS, 19.5%; in the experiment with SF-295 CNS, -31.2% (active); in the experiment with SF-539 CNS, 14.6%. Further, the growth in the experiment with UACC-257 melanoma was -8.55% (active); in the experiment on M14 melanoma it was 15.1%.
For `O=C1C(Cl)=C(NCCCN(CCCNC2=C(Cl)C(=O)c3ccccc3C2=O)C2=C(Cl)C(=O)c3ccccc3C2=O)C(=O)c2ccccc21`, the growth is -13.5% (active) in the experiment on NCI-H23 lung; 88.1% with NCI-H226 lung; 61.5% with NCI-H322M lung; 102% with HOP-62 NSCLC; 39.2% in the experiment with NCI-H460 lung; 87.9% with HOP-92 NSCLC. Also, the growth in the experiment on NCI-H522 lung was 73.8%; in the experiment on A549/ATCC NSCLC, 45.6%; with 786-0 renal it was 90.5%; with COLO 205 colon, -13.8% (active); in the experiment on DU-145 prostate, -88% (active); with K-562 leukemia, 12.2%. For the same compound, the growth is -28.4% (active) with MALME-3M melanoma; 38.5% in the experiment on MDA-MB-231 breast; 85.3% with RXF 393 renal; 74.7% in the experiment on SF-268 CNS; 91.4% with SF-295 CNS; 88.3% in the experiment with SF-539 CNS. Further, the growth was 52.6% in the experiment with UACC-257 melanoma and 11.7% in the experiment on M14 melanoma.
With `COc1cc(C(=O)Nc2cc(O)c(C/C=C(\C)CCC=C(C)C)c(O)c2)cc2c1O[C@]1(C)CC[C@@H](O)C(C)(C)[C@H]1C2`, the growth in the experiment on NCI-H23 lung was 27.8%; with NCI-H226 lung it was 40.5%; in the experiment with NCI-H322M lung, 48.2%; in the experiment on HOP-62 NSCLC it was 8.47% (active); with NCI-H460 lung, 12.4%; with HOP-92 NSCLC, -2.91% (active). For the same compound, the growth in the experiment with NCI-H522 lung was 18.8%; with A549/ATCC NSCLC, 11.9%; with 786-0 renal, -6.12% (active); in the experiment with COLO 205 colon it was -22.2% (active); in the experiment with DU-145 prostate it was 27%; in the experiment with K-562 leukemia, -31.5% (active). Also, the growth with MALME-3M melanoma is -5.78% (active); in the experiment on MDA-MB-231 breast, -36.5% (active); with RXF 393 renal, -40.3% (active); with SF-268 CNS it was 24.8%; in the experiment on SF-295 CNS, -36.2% (active); with SF-539 CNS, -41.7% (active). For the same compound, the results for the growth in the experiment with UACC-257 melanoma and with M14 melanoma were 24% and -0.604% (active), respectively.
Regarding `COc1cc(C(=O)Nc2cc(OC)c3ccn(C)c3c2)cc2c1C[C@]1(C)CC[C@@H](O)C(C)(C)[C@H]1O2`, the growth was 30.3% in the experiment with NCI-H23 lung; 76.7% in the experiment with NCI-H226 lung; 57.3% in the experiment on NCI-H322M lung; 11.7% in the experiment with HOP-62 NSCLC; 14% with NCI-H460 lung; 8.71% (active) in the experiment on HOP-92 NSCLC. The growth is -3.97% (active) in the experiment on NCI-H522 lung; 24.1% in the experiment with A549/ATCC NSCLC; 0.587% (active) in the experiment with 786-0 renal; 3.69% (active) in the experiment with COLO 205 colon; 32.1% in the experiment on DU-145 prostate; 9.98% (active) in the experiment with K-562 leukemia. The growth with MALME-3M melanoma is 31%; with MDA-MB-231 breast it was 30.6%; with RXF 393 renal, -32.8% (active); in the experiment on SF-268 CNS, 27.3%; in the experiment on SF-295 CNS, -44.2% (active); with SF-539 CNS, -26.1% (active). Besides, the growth in the experiment on UACC-257 melanoma was 32.5%; in the experiment on M14 melanoma, -32.7% (active).
As for `CCOC(=O)C(=Cc1c(-c2ccccc2)[nH]c2ccccc12)C(=O)OCC`, the growth in the experiment with NCI-H23 lung is 50.7%; in the experiment on NCI-H226 lung, 60.1%; with NCI-H322M lung it was 81.3%; with HOP-62 NSCLC it was 75.9%; in the experiment on NCI-H460 lung, 21.5%; in the experiment on HOP-92 NSCLC it was -5.04% (active). For the same compound, the growth with NCI-H522 lung is -33.7% (active); with A549/ATCC NSCLC it was 40.3%; with 786-0 renal it was 90.4%; in the experiment on COLO 205 colon, 58.7%; in the experiment with DU-145 prostate it was 58.7%; in the experiment on K-562 leukemia, -6.49% (active). The growth in the experiment on MALME-3M melanoma was 95.5%; with MDA-MB-231 breast, 63.3%; in the experiment on RXF 393 renal it was 51.9%; in the experiment with SF-268 CNS, 60.7%; in the experiment with SF-295 CNS, -10.2% (active); in the experiment on SF-539 CNS, 88.1%. Further, the growth in the experiment on UACC-257 melanoma is 44.3%; in the experiment on M14 melanoma, 47.8%.
For `Cc1ccccc1NC(=O)c1sc2nc(C)c(C(C)O)cc2c1N` (stereo not given), the growth was 79% with NCI-H23 lung; 88.6% in the experiment with NCI-H226 lung; 86% in the experiment on NCI-H322M lung; 45.1% in the experiment with HOP-62 NSCLC; 35.4% in the experiment on NCI-H460 lung; 47.3% in the experiment on HOP-92 NSCLC. For the same compound, the growth is 32.8% in the experiment on NCI-H522 lung; 36.2% in the experiment with A549/ATCC NSCLC; 57% in the experiment on 786-0 renal; 40.5% in the experiment with COLO 205 colon; 81.8% in the experiment on DU-145 prostate; 14.4% in the experiment on K-562 leukemia. In addition, the growth in the experiment on MALME-3M melanoma was 60.2%; in the experiment with MDA-MB-231 breast it was 59.4%; in the experiment with RXF 393 renal, 44.9%; with SF-268 CNS it was 67.5%; with SF-295 CNS, 39.5%; with SF-539 CNS, 31.7%. The growth in the experiment with UACC-257 melanoma is 52.5%; in the experiment with M14 melanoma it was 24.7%.
